Assay results as given in paper PMC7862700, “An all-to-all approach to the identification of sequence-specific readers for epigenetic DNA modifications on cytosine”.

Assays:
Experiment in all cases: DAPPL (digital affinity profiling via proximity ligation, sequencing); 10 mM Tris-HCl pH 7.5, 50 mM NaCl, 1 mM DTT, 4% glycerol, room temperature, 30 min; GST-TFs on glutathione beads, 16-mer random dsDNA library, 0.1% formaldehyde crosslink after washing; high values mean tight binding
FEV = target: T1, FEV (Homo sapiens, UniProt Q99581 1-238); conditions: protein: recombinant; tags: N-terminal GST; dsDNA, one strand shown
T1 sequence: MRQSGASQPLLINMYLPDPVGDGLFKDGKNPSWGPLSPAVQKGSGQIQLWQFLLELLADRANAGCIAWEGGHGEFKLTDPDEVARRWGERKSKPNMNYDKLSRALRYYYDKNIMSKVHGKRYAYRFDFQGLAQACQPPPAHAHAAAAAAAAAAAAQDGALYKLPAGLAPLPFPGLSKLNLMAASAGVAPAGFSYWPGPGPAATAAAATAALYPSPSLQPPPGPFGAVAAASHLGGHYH
Outline: (§1)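 Human transcription factors were made in yeast as GST fusions, captured on glutathione beads and barcoded with DNA. With a tag-only sample included, the pool was incubated with 200 nmole of a random double-stranded 16-mer DNA library in Tris/NaCl/DTT/glycerol buffer at room temperature for 30 min, then crosslinked with 0.1% formaldehyde after washing, ligated by proximity, amplified and sequenced. For binding signal, each hexamer's read frequency for a factor is divided by its frequency for the tag-only sample.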

ETV5 = ETV5 (Homo sapiens, UniProt P41161 1-510); conditions: protein: recombinant; tags: N-terminal GST; dsDNA, one strand shown
Outline: as §1

HSF1 = HSF1 (Homo sapiens, UniProt Q00613 1-529); conditions: protein: recombinant; tags: N-terminal GST; chain copies: 3; dsDNA, one strand shown
Outline: as §1

SPIC = target: T2, SPIC (Homo sapiens, UniProt Q8N5J4 1-248); conditions: protein: recombinant; tags: N-terminal GST; dsDNA, one strand shown
T2 sequence: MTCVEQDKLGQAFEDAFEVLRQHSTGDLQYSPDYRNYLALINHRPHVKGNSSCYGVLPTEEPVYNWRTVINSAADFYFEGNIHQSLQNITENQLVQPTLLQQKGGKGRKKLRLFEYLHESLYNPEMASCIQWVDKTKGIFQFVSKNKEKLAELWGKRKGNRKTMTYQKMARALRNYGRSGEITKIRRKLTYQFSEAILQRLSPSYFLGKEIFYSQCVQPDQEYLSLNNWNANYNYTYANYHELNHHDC
Outline: as §1

ELF4 = ELF4 (Homo sapiens, UniProt Q99607 1-663); conditions: protein: recombinant; tags: N-terminal GST; dsDNA, one strand shown
Outline: as §1

ELK4 = target: T3, ELK4 (Homo sapiens, UniProt P28324-2 1-405); conditions: protein: recombinant; tags: N-terminal GST; dsDNA, one strand shown
T3 sequence: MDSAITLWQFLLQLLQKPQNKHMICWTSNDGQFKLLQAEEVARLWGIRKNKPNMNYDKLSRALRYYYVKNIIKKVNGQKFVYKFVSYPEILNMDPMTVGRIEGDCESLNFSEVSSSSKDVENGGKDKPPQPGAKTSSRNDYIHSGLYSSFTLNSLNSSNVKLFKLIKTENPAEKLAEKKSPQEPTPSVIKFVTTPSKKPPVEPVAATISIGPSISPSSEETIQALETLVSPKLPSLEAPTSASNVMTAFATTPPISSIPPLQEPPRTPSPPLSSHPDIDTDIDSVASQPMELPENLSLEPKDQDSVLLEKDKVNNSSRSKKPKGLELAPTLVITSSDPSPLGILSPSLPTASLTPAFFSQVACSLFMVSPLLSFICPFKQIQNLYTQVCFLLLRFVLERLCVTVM
Outline: as §1

ETV2 = target: T4, ETV2 (Homo sapiens, UniProt O00321 1-342); conditions: protein: recombinant; tags: N-terminal GST; dsDNA, one strand shown
T4 sequence: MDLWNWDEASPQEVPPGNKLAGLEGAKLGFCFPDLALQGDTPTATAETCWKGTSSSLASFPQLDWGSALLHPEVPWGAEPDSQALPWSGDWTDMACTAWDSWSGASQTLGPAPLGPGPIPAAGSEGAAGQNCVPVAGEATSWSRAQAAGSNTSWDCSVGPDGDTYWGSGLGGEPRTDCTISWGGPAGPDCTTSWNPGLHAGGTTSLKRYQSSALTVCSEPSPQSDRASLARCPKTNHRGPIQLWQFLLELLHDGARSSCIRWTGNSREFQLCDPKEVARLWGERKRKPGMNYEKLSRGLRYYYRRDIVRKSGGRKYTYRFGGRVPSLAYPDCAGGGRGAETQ
Outline: as §1

ELF3 = target: T5, ELF3 (Homo sapiens, UniProt P78545 1-371); conditions: protein: recombinant; tags: N-terminal GST; dsDNA, one strand shown
T5 sequence: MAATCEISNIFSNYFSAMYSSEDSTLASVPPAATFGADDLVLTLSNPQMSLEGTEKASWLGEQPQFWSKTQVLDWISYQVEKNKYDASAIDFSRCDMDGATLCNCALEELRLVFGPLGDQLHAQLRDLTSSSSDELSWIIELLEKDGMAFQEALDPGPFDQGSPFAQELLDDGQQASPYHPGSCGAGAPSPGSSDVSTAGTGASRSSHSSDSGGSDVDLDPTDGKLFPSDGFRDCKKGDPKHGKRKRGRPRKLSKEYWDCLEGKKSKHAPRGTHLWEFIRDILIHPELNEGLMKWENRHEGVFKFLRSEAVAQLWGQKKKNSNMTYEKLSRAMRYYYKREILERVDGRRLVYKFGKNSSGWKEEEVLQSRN
Outline: as §1

CRX = CRX (Homo sapiens, UniProt O43186 1-299); conditions: protein: recombinant; tags: N-terminal GST; dsDNA, one strand shown
Outline: as §1

ETV1 = ETV1 (Homo sapiens, UniProt P50549 1-477); conditions: protein: recombinant; tags: N-terminal GST; dsDNA, one strand shown
Outline: as §1

ERF = target: T6, ERF (Homo sapiens, UniProt P50548 1-548); conditions: protein: recombinant; tags: N-terminal GST; dsDNA, one strand shown
T6 sequence: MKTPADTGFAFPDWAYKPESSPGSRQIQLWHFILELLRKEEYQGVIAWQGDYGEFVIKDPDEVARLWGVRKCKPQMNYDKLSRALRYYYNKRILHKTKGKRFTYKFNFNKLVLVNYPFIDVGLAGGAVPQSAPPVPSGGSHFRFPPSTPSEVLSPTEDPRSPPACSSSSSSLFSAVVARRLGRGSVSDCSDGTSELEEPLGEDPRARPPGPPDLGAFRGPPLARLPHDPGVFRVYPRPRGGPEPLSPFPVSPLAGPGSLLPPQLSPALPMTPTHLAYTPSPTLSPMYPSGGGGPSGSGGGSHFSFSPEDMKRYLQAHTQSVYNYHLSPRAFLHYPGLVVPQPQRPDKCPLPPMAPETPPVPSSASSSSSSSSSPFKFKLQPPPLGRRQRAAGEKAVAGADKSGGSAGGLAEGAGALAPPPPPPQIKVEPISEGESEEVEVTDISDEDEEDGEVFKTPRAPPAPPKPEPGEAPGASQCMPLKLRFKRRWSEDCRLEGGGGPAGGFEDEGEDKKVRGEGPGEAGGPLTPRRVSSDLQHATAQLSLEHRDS
Outline: as §1

ETV3L = target: T7, ETV3L (Homo sapiens, UniProt Q6ZN32 1-361); conditions: protein: recombinant; tags: N-terminal GST; dsDNA, one strand shown
T7 sequence: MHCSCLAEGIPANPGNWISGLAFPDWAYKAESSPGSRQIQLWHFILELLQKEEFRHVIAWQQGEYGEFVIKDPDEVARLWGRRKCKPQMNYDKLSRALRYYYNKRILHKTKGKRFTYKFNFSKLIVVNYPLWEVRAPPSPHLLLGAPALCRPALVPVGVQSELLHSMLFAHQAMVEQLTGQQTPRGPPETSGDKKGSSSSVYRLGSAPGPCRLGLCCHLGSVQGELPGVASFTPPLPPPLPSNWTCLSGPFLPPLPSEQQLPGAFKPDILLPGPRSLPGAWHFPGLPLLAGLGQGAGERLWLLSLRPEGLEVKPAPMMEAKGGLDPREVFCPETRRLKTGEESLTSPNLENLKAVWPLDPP
Outline: as §1

ETS2 = target: T8, ETS2 (Homo sapiens, UniProt P15036 1-469); conditions: protein: recombinant; tags: N-terminal GST; dsDNA, one strand shown
T8 sequence: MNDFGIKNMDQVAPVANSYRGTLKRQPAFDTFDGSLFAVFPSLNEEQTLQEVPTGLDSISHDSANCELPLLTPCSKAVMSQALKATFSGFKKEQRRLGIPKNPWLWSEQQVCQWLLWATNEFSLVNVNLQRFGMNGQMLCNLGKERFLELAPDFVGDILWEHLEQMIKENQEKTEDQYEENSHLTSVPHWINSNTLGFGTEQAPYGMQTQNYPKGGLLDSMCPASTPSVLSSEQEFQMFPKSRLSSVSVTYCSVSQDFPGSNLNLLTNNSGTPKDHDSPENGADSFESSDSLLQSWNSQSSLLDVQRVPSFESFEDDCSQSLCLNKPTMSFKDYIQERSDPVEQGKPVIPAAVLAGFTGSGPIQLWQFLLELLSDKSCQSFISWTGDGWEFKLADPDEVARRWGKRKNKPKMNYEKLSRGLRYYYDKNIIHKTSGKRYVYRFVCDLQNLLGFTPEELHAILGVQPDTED
Outline: as §1

SPDEF = target: T9, SPDEF (Homo sapiens, UniProt O95238 1-335); conditions: protein: recombinant; tags: N-terminal GST; dsDNA, one strand shown
T9 sequence: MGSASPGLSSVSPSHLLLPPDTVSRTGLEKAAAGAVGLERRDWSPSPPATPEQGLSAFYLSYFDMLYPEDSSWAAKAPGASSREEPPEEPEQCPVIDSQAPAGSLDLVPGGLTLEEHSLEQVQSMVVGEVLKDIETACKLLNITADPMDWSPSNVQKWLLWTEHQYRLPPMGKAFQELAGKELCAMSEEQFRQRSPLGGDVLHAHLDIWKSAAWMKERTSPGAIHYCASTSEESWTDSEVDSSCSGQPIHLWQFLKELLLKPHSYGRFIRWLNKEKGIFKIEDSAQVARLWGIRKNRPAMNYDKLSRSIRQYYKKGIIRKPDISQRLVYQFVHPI
Outline: as §1

ETV7 = target: T10, ETV7 (Homo sapiens, UniProt Q9Y603 1-341); conditions: protein: recombinant; tags: N-terminal GST; dsDNA, one strand shown
T10 sequence: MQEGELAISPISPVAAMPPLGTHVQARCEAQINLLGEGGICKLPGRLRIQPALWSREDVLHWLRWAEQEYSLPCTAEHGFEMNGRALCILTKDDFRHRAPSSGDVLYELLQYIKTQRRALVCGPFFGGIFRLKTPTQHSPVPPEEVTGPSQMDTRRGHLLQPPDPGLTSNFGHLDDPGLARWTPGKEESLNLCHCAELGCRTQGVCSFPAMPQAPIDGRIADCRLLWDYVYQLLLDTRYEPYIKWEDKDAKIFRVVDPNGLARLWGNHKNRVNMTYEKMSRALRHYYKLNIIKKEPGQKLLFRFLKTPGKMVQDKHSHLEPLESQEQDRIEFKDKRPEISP
Outline: as §1

ELF5 = target: T11, ELF5 (Homo sapiens, UniProt Q9UKW6-2 1-255); conditions: protein: recombinant; tags: N-terminal GST; dsDNA, one strand shown
T11 sequence: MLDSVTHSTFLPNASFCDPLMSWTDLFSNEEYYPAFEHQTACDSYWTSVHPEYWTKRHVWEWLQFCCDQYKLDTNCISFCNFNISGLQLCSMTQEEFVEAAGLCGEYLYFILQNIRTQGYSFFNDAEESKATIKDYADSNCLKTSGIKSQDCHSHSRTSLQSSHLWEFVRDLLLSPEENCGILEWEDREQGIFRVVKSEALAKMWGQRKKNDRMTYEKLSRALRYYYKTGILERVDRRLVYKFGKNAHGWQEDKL
Outline: as §1

ETV3 = target: T12, ETV3 (Homo sapiens, UniProt P41162-2 1-143); conditions: protein: recombinant; tags: N-terminal GST; dsDNA, one strand shown
T12 sequence: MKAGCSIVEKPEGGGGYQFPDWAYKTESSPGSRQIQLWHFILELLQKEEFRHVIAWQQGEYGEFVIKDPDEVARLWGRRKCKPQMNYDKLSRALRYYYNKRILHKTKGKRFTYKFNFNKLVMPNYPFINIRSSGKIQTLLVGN
Outline: as §1

ETV6 = ETV6 (Homo sapiens, UniProt P41212 1-452); conditions: protein: recombinant; tags: N-terminal GST; dsDNA, one strand shown
Outline: as §1

Sequence of ELF4 (Q99607 whole entry): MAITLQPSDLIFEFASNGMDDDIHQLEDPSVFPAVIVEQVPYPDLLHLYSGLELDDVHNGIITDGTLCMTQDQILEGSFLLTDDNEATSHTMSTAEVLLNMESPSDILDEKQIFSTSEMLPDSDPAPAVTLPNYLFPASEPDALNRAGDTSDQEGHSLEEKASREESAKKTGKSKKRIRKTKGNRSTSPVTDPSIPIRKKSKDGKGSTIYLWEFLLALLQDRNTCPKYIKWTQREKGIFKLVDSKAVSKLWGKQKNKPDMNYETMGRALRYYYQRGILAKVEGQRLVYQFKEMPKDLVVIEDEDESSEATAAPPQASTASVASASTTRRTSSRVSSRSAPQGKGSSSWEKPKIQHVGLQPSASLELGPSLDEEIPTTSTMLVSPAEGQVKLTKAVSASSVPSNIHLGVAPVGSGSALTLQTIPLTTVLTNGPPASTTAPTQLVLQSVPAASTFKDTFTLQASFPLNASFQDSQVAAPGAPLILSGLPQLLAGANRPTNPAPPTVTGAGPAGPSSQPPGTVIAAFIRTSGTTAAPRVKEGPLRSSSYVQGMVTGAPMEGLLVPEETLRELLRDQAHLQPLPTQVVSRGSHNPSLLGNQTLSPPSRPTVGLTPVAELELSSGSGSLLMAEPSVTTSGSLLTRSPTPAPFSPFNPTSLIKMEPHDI
Sequence of HSF1 (Q00613 whole entry): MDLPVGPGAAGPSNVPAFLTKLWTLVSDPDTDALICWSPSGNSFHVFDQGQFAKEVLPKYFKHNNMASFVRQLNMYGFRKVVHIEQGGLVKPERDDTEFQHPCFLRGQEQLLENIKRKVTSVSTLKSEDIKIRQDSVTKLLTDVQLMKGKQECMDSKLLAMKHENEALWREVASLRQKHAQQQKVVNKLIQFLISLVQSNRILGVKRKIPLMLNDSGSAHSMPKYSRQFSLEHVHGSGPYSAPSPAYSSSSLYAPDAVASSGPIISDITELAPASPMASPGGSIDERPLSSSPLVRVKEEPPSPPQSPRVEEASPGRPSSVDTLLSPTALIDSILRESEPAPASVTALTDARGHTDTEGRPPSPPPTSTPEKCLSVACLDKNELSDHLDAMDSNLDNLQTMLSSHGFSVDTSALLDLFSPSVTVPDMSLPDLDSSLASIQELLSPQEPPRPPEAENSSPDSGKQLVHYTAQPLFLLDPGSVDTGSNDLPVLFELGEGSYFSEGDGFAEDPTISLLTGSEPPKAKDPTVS
Sequence of ETV6 (P41212 whole entry): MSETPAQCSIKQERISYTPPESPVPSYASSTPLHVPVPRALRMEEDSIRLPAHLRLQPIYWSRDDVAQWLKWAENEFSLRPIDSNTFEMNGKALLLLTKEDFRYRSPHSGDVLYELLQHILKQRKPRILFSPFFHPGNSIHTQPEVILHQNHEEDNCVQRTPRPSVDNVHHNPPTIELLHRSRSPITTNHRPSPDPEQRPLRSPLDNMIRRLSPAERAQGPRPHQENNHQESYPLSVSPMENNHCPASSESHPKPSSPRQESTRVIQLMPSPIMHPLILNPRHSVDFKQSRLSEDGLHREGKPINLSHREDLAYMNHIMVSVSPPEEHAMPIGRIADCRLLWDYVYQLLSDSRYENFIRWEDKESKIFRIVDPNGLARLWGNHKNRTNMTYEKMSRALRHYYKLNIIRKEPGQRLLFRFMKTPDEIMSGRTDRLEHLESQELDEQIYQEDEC
Sequence of ETV1 (P50549 whole entry): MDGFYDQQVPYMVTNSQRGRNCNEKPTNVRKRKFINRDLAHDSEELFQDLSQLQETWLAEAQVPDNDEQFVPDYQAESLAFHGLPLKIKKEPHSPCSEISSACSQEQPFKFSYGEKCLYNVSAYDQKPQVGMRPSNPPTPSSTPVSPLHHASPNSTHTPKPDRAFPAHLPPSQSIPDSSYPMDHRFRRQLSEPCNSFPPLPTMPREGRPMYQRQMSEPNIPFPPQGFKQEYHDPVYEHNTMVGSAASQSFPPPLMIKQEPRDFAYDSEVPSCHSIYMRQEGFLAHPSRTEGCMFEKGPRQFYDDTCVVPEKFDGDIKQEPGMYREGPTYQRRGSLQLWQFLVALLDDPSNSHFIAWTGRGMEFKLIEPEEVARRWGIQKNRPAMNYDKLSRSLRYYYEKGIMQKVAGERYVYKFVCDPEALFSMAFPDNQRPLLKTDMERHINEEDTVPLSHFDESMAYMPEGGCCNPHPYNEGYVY
Sequence of ETV5 (P41161 whole entry): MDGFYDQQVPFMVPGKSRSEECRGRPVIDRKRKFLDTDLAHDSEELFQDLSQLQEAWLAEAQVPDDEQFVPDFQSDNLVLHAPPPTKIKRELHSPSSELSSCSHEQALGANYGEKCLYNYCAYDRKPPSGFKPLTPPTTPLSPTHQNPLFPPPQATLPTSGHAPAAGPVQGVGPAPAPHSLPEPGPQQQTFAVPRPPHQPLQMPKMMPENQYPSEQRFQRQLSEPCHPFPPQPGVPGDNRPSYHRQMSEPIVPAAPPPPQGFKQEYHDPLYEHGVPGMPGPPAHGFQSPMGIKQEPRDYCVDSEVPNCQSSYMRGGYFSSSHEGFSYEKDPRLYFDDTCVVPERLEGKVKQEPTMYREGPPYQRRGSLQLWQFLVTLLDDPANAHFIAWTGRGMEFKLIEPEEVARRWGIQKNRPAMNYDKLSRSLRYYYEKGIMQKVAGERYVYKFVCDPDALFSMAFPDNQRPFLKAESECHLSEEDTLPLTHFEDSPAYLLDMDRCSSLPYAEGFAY
Sequence of CRX (O43186 whole entry): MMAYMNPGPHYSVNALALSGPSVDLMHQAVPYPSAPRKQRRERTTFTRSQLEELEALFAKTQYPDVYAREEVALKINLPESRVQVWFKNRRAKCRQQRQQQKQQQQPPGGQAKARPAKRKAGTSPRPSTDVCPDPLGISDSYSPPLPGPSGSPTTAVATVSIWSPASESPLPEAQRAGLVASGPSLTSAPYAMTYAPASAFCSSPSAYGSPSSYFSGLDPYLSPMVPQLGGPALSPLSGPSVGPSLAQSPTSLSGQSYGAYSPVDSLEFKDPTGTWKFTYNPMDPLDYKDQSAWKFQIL

CTTGCT
binding signal (FEV): 1.25 fold enrichment (6-mer frequency, TF over GST control)
binding signal (ETV5): 1.39 fold enrichment (6-mer frequency, TF over GST control)
binding signal (HSF1): 1.24 fold enrichment (6-mer frequency, TF over GST control)
binding signal (SPIC): 1.52 fold enrichment (6-mer frequency, TF over GST control)
binding signal (ELF4): 1.35 fold enrichment (6-mer frequency, TF over GST control)
binding signal (ELK4): 1.34 fold enrichment (6-mer frequency, TF over GST control)
binding signal (ETV2): 1.58 fold enrichment (6-mer frequency, TF over GST control)
binding signal (ELF3): 1.52 fold enrichment (6-mer frequency, TF over GST control)
binding signal (CRX): 1.18 fold enrichment (6-mer frequency, TF over GST control)
binding signal (ETV1): 1.36 fold enrichment (6-mer frequency, TF over GST control)
binding signal (ERF): 1.36 fold enrichment (6-mer frequency, TF over GST control)
binding signal (ETV3L): 1.37 fold enrichment (6-mer frequency, TF over GST control)
binding signal (ETS2): 1.21 fold enrichment (6-mer frequency, TF over GST control)
binding signal (SPDEF): 1.23 fold enrichment (6-mer frequency, TF over GST control)
binding signal (ETV7): 1.52 fold enrichment (6-mer frequency, TF over GST control)
binding signal (ELF5): 1.27 fold enrichment (6-mer frequency, TF over GST control)
binding signal (ETV3): 1.33 fold enrichment (6-mer frequency, TF over GST control)
binding signal (ETV6): 1.36 fold enrichment (6-mer frequency, TF over GST control)
